High-throughput results as filed in PubChem.
A selection: hits, their analogues and other compounds. The true share with any hit is near 13%.
Marburg entry inh = qHTS for inhibitors of binding or entry into cells for Marburg Virus; Marburg virus pseudotyped entry inhibition, cell reporter; Potency, µM (doses to about 37.8 µM), for inactives: top-dose activity change, negative = inhibition, actives largely listed as inhibitors; 1.8% of 300,000 active; AID 540276, 2011; calls by dose curve; tested in HEK293 cells; also: potency is read from the fitted curve at half-maximal effect; % is scaled to controls: 0 for no effect and ±100 for the full control effect
HCV inhibitor = qHTS Assay for Inhibitors of Hepatitis C Virus (HCV); Huh7.5.1 HCVcc-Cre infection, luciferase reporter, 44 h; Potency, µM (series often up to 41.8 µM), for the others: top-dose activity change, negative = inhibition, usual class: inhibitors; 3.4% of 340,000 active; AID 651820, 2012; active = well fitted inhibition curve with a large enough effect; inconclusive = small, poorly fitted or top-dose-only effect, or another doubt; inactive = no such curve, though single readings can be large or run the other way; also: potency is read from the fitted curve at half-maximal effect; % is scaled to controls: 0 for no effect and ±100 for the full control effect
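Cells seeded at 1,000/well and cultured 4 h, then compounds added followed by HCVcc-Cre virus (~0.5 moi). After 44 h further culture, luciferase substrate was added, plates held 15 min at room temperature, and luminescence read for 15 sec.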
Shiga toxin inh = A qHTS for Small Molecule Inhibitors of Shiga Toxin; Vero cells, Shiga toxin protein synthesis inhibition reporter; inhibition, % at 38.7 µM; 9.2% of 290,000 active; AID 2315, 2010; in the data active = inhibition mostly above about 28%, no sharp cut-off; inactive = mostly below about 43%; also: 0% is about no effect
FMDV antiviral = High Throughput Screening for Foot and Mouth Disease Virus Antivirals; AID 1159524, 2015; 1.2% of 410,000 active; FMDV antiviral cell-based qHTS; Potency, µM (top dose mostly 57.9 µM), inactives show at the top dose activity change, negative = inhibition, hits mostly inhibitors; calls by dose curve; tested in HEK293T cells; also: read-out not given here; potency is read from the fitted curve at half-maximal effect; % is scaled to controls: 0 for no effect and ±100 for the full control effect; nearly all actives have a fitted effect of over 45% in size
Lassa entry inh = qHTS for Inhibitors of binding or entry into cells for Lassa Virus. Potency, µM (doses to about 37.9 µM), for inactives: top-dose activity change, negative = inhibition, actives largely listed as inhibitors. Lassa virus pseudotype entry inhibition, cell reporter. 1.2% of 300,000 active; calls by dose curve; tested in HEK293 cells; also: potency is read from the fitted curve at half-maximal effect; % is scaled to controls: 0 for no effect and ±100 for the full control effect; nearly all actives have a fitted effect of over 50% in size
Cycloheximide cs = Cycloheximide Counterscreen for Small Molecule Inhibitors of Shiga Toxin; 12% of 300,000 active; max response, %; cell reporter, cycloheximide protein synthesis inhibition counterscreen; AID 2314, 2010; in the data active = max response mostly above about 13%, no sharp cut-off; inactive = mostly below about 14%; also: read at 38.3 µM for the half of the compounds with a filed dose; 0% is about no effect
Starred values were filed as active, the others as inactive; ? = inconclusive; . = no result shown; [ ] = remark or other dose.

SMILES | Marburg entry inh | HCV inhibitor | Shiga toxin inh | FMDV antiviral | Lassa entry inh | Cycloheximide cs
COc1cc(/C=C/c2nc(-c3ccccc3O)n[nH]2)cc(OC)c1OC | ? | 11µM* | 4 | ? | ? | 19
Cc1ccc2nc(-c3cccc(NC(=O)c4ccc5c(c4)OCCO5)c3)oc2c1 | 16% | ? | 34 | 26% | 17% | 20*
O=C(COc1ccc(S(=O)(=O)N2CCCC2)cc1)Nc1ccc2c(c1)OCCO2 | ? | -8% | 44* | 17% | ? | 24*
O=C(COC(=O)/C=C/c1cccc(Cl)c1)NCCc1ccc(Cl)cc1Cl | 11% | 25% | 23 | -11% | -10% | -1
O=C1Nc2cc(Cl)ccc2Nc2cscc21 | . | . | . | -18% | . | .
Cn1c(C(=O)N2CCCc3ccccc32)cc2sccc21 | ? | -20% | 32 | -2% | 4% | 26*
COc1cc(C2N(c3ccccn3)C(=O)C3CCCN32)cc(OC)c1OC (stereo not drawn) | 4% | 9% | -25 | 5% | 9% | -7
CN(Cc1cccnc1)C(=O)c1ccc2nc(Cc3ccccc3F)oc2c1 | . | -12% | 61* | 19% | . | 43*
COc1cc2c(cc1OC)C13CCN4CC5=CCOC6CC(=O)N2C1C6C5CC43 (stereo not drawn) (tested in a mixture with another compound) | . | 4% | 9 | -6% | . | -2
COc1ccc(S(=O)(=O)N2CCCC(C(=O)Nc3ccc(OC)c(OC)c3)C2)cc1 (stereo not drawn) | -23% | ? | 0 | ? | -23% | -2
CN(Cc1ccc(C(F)(F)F)cc1)C(=O)[C@H]1O[C@@H](n2ccc(=O)[nH]c2=O)[C@H](O)[C@@H]1O | . | . | . | -7% | . | .
O=C(NCC1CC1)c1ccc2c3n(nc2c1)-c1ccc(Cl)cc1CO3 | . | ? | . | 5% | . | .
C/C(=N\Nc1ncc(Cl)cc1Cl)c1ccc(OC(F)F)cc1 | 13% | -7% | 42* | 22% | 10% | 50*
S=C(Nc1ccc(Cl)cc1)Nc1ccc2cn[nH]c2c1 | . | ? | 20 | 22% | . | 8
COC(=O)C1=CN(c2ccc3c(c2)OCO3)C(N)=C(C#N)C1c1cccc(F)c1 (stereo not drawn) | . | . | . | 6% | . | .
CCOC(=O)n1ccc(C(=O)Nc2ccccc2F)n1 | ? | 11% | 37 | 4% | ? | 5
O=C(CN1CCN(Cc2ccc(Cl)cc2)C1=O)NCCCN1CCN(c2ccc(F)cc2)CC1 | 13µM* | 10µM* | -9 | ? | -23% | -3
O=C(Nc1ccccc1)N1CCCC(CNS(=O)(=O)Cc2ccccc2)C1 (stereo not drawn) | 12%[46.1 µM] | 16% | 10 | 9% | . | 13*
Cc1ccc(/C=C\c2nccc3c2[nH]c2ccccc23)cc1 | ? | ? | 59 | 17% | -11%[46.1 µM] | 33*
CCN1CCCC1CNC(=O)c1ccc(N2CCCC2=O)cc1 (stereo not drawn) | 4%[46.1 µM] | 6% | -6 | 23% | ? | 2
O=C(OCc1ccccc1)/C(=C/c1cccc2ccccc12)NC(=O)c1ccccc1 | 15% | -7% | 17 | 22% | ? | 0
Cc1nn(C)c(C)c1CNC(=O)Nc1cccc(Cl)c1C | -6% | -17% | 49 | 23% | -19% | 32*
CC(C)(C)NS(=O)(=O)c1ccc(NS(=O)(=O)c2ccc(F)cc2)cc1 | 3% | 9% | 4 | 4% | -4% | -2
NC(=O)COC(=O)c1ccc(-c2ccccc2)cc1 | 0%[46.1 µM] | 7% | 64* | 23% | 11%[46.1 µM] | 17*
O=C(C[C@H]1C/C=C\C[C@H](Cc2ccc(F)cc2)C(=O)OCCNC1=O)NCCO | . | 12% | . | -10% | . | .
SMILES | Marburg entry inh | HCV inhibitor | Shiga toxin inh | FMDV antiviral | Lassa entry inh | Cycloheximide cs
c1ccc(COc2ccc(OCCN3CCCCC3)cc2)cc1 | ? | -5% | 47* | 34% | 10% | 87*
Cc1ccc2nc(-c3ccc(C)c(NC(=O)CSc4ccc(Cl)cc4)c3)oc2c1 | ? | . | . | 69% | -1%[46.1 µM] | .
COc1ccccc1-n1cnc2cc(C(=O)NC3CCCC3)ccc21 | 16% | -3% | 19* | 20% | 6% | 2
CCOC(=O)c1sc(N=NC2=C(O)CCCC2=O)c(C(=O)OCC)c1C | 18% | -14% | 16 | 13% | -1% | 18*
O=C(Nc1ccc2c(c1)OCCO2)C1CCCN1C(=O)Nc1ccc(F)cc1 (stereo not drawn) | -10%[46.1 µM] | 2% | 32 | -4% | -5%[46.1 µM] | 12*
c1ccc(COc2cccc(CN3CCc4ccccc4C3)c2)cc1 | 15%[46.1 µM] | 5% | 105* | -4% | -1%[46.1 µM] | 41*
COc1ccc(CCNC2=C(Cl)C(=O)N(CCc3ccc(OC)c(OC)c3)C2=O)cc1OC | ? | 2.5µM* | -8 | 10µM* | ? | 15
CCOc1ccccc1NC(=O)COc1cccc(-n2cnnn2)c1 | -25% | ? | -7 | -4% | 5% | -4
CCOc1ccccc1C(=O)Nc1ccc(NC(=O)c2ccccc2)cc1 | . | -26% | . | 2% | . | 7
O=C(N/N=C/c1c(F)c(F)c(F)c(F)c1F)c1ccc(Cn2cc(Br)cn2)o1 | ? | ? | -4 | ? | ? | -1
COc1ccc(C(=O)CCc2ccccc2)cc1 | . | 11µM* | 117* | 52% | . | 43*
CC(=O)N/C(=C/c1ccc2c(c1)OCO2)C(=O)Nc1ccccc1 | ? | 6% | 80* | 27% | 6%[46.1 µM] | 27*
CN(C1=C(NC(=O)c2ccccc2)C(=O)c2ccccc2C1=O)C1CCS(=O)(=O)C1 (stereo not drawn) | ? | ? | 75* | 10µM* | ? | 39*
COc1cc(C=Nc2ccccc2C(=O)Nc2ccccc2)cc(OC)c1OC | 4% | 23% | 2 | 0% | 2% | -1
Clc1ccc(Cn2ncc3c(N4CCCCC4)ncnc32)cc1 | -21%[46.1 µM] | ? | 12 | ? | -17% | 11
COc1ccccc1CN1CC(C(=O)NCCN(C)CCc2ccccc2)CCC1=O (stereo not drawn) | ? | 4% | -8 | 13% | 5.6µM* | 12
N/C(=N\OC(=O)/C=C/c1ccccc1)c1ccc(Cl)cc1 | ? | 6% | 17 | 17% | -5% | 16*
Cc1ccccc1NC(=O)C1CC(Cl)=CCC1C(=O)O (stereo not drawn) | 8% | -14% | -6 | 13% | -12% | 1
CCOC(=O)c1[nH]c2ccc(Cl)cc2c1NC(=O)c1nonc1C | 9% | ? | 17 | -17% | -2% | -2
O=C(CCS(=O)(=O)c1ccc(Cl)cc1)NCCN1C(=O)S/C(=C\c2ccccc2F)C1=O | -23% | ? | 67* | -11% | 17% | 34*
CCN(CC)C(=O)CSc1nsc(SCC(=O)N(CC)CC)c1C#N | 23%[46.1 µM] | 23% | -17 | 7% | -20% | 1
S=C(Nc1ccccc1)Nc1nc2ccccc2n1CCOc1ccc(Cl)cc1 | ? | 10µM* | 26 | 6% | -8% | 9
O=C(COC(=O)c1cc(S(=O)(=O)Nc2ccccc2Cl)ccc1O)Nc1nc2ccccc2s1 | ? | 5% | -4 | -9% | ? | 12
CC1CCCN(C(=O)c2ccc3c(=O)n(C4CCCC4)c(=S)[nH]c3c2)C1 (stereo not drawn) | -20%[46.1 µM] | 10µM* | -4 | ? | ? | 1
O=C(Nc1nnc(-c2ccc(Cl)cc2)o1)Nc1ccccc1F | 13%[46.1 µM] | 26% | 34* | 41% | 19% | 22
